Results published in PubChem BioAssay (Tox21).
Inconclusive results are not listed. Active and inactive are the calls of the source. Unless noted, calls come from the whole dose curve; as a rule, active = well fitted curve in the direction sought with a large enough effect in the repeat runs; inconclusive = weak or mixed curves; inactive = no such curve, though single readings can be large; an effect the other way counts as inactive or inconclusive.

Assays:
[1] = qHTS assay to identify small molecule agonists of the peroxisome proliferator-activated receptor delta (PPARd) signaling pathway - cell viability counter screen (AID 743211); note: nearly all actives have a fitted effect of over 55% in size
Procedure, shortened: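 Luminescent ATP viability assay (CellTiter-Glo, 30 min RT) in UAS-bla HEK293H cells carrying the PPAR delta reporter construct, 3000 cells/well, after a 17 h compound treatment at 37 C.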

[2] = qHTS assay to identify small molecule antagonists of the peroxisome proliferator-activated receptor delta (PPARd) signaling pathway - cell viability counter screen (AID 743213); note: nearly all actives have a fitted effect of over 50% in size
Procedure, shortened: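 PPARd-bla HEK293H cells (3000/well) got compound plus 300 nM L165041 agonist for 17 h at 37 C. Viability in the same wells came from CellTiter-Glo luminescence after 30 min at room temperature.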

[3] = target: Bile acid receptor (Homo sapiens) (UniProt Q96RI1); experiment: qHTS assay to identify small molecule antagonists of the farnesoid-X-receptor (FXR) signaling pathway (AID 743217; active = well fitted inhibition curve with a large enough effect in the signal ratio in the repeat runs, not every such curve was filed as active; the % refers to the signal ratio)
Bile acid receptor (Homo sapiens), sequence (Q96RI1 whole entry, looked up): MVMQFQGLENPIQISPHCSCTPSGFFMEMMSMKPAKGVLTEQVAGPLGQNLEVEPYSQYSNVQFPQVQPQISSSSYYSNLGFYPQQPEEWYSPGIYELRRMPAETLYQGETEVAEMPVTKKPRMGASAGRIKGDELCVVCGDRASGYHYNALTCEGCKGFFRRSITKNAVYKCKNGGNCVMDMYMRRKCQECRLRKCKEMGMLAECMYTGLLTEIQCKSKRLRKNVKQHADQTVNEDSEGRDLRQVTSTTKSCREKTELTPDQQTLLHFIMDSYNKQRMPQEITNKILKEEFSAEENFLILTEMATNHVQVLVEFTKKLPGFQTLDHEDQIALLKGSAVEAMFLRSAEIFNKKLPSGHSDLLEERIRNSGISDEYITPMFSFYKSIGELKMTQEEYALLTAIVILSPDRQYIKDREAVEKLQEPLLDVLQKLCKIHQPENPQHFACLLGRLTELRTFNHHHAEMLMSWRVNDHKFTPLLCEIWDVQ
Procedure, shortened: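 Quantitative HTS, beta-lactamase reporter format: FXR-UAS-bla HEK 293T cells co-treated 16 h at 37 °C with compounds and 50 uM final chenodeoxycholic acid, then read by B/G FRET fluorescence.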

[4] = qHTS assay to identify small molecule agonists of the farnesoid-X-receptor (FXR) signaling pathway - cell viability counter screen (AID 743218); note: nearly all actives have a fitted effect of over 45% in size
Procedure, shortened: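 Same-well cytotoxicity check on FXR-UAS-bla HEK 293T cells: 5 h attachment, 16 h compound at 37 C, CellTiter-Glo luminescence read at room temperature after 30 min.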

[5] = target: Bile acid receptor (Homo sapiens) (UniProt Q96RI1); experiment: qHTS assay to identify small molecule agonists of the farnesoid-X-receptor (FXR) signaling pathway (AID 743220; active = well fitted activation curve with a large enough effect in the signal ratio in the repeat runs, not every such curve was filed as active; the % refers to the signal ratio)
Procedure, shortened: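 FXR-UAS-bla HEK 293T cells carrying a UAS-driven beta-lactamase reporter were plated for 5 h at 37C/5% CO2, then exposed to DMSO-dissolved Tox21 10K compounds for 16 h at 37C. A LiveBLAzer B/G FRET substrate was loaded for 2 h at room temperature before fluorescence reading.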

[6] = qHTS assay to identify small molecule antagonists of the farnesoid-X-receptor (FXR) signaling pathway - cell viability counter screen (AID 743221; active = well fitted cell-killing curve with a large enough effect in the repeat runs, not every such curve was filed as active; note: nearly all actives have a fitted effect of over 50% in size)
Procedure, shortened: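 In GeneBLAzer FXR-UAS-bla HEK 293T cells stimulated with 50 uM chenodeoxycholic acid (final), compounds acted for 16 h at 37 C. Viability was assessed afterwards by CellTiter-Glo luminescence.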

[7] = target: Vitamin D3 receptor (Homo sapiens) (UniProt P11473); experiment: qHTS assay to identify small molecule agonists of the vitamin D receptor (VDR) signaling pathway (AID 743222; calls by dose curve)
Vitamin D3 receptor (Homo sapiens), sequence (P11473 whole entry, looked up): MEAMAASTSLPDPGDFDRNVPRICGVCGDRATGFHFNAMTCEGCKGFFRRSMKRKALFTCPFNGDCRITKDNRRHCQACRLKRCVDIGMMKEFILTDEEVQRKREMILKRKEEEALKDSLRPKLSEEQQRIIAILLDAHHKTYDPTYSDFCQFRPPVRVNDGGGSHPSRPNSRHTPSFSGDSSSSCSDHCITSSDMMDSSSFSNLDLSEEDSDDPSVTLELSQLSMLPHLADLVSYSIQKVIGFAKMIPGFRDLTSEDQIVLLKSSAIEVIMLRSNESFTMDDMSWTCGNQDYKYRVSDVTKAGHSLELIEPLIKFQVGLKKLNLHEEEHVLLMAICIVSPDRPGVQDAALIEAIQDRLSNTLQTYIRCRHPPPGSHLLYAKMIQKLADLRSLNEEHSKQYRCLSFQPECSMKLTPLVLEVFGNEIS
Procedure, shortened: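 Using LiveBLAzer B/G FRET detection, agonism was scored in VDR-bla cells exposed overnight (16 h, 37C) to DMSO-dissolved compounds; substrate incubation was 2 h at room temperature.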

[8] = target: Vitamin D3 receptor (Homo sapiens) (UniProt P11473); experiment: qHTS assay to identify small molecule antagonists of the vitamin D receptor (VDR) signaling pathway (AID 743223; active = well fitted inhibition curve with a large enough effect in the signal ratio in the repeat runs, not every such curve was filed as active; the % refers to the signal ratio)
Procedure, shortened: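 Agonist 1alpha,25-dihydroxyvitamin D3 (3 nM in well) was added with each compound to VDR-bla cells preincubated 4 h. Cells stood 16 h at 37C, then FRET substrate 2 h at room temperature; fluorescence intensity recorded.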

[9] = qHTS assay to identify small molecule agonists of the vitamin D receptor (VDR) signaling pathway - cell viability counter screen (AID 743224); note: series mostly up to about 63 µM; nearly all actives have a fitted effect of over 50% in size
Procedure, shortened: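 Counter screen for cytotoxicity: VDR-bla cells at 2,000 cells/well, 16 h compound exposure, then CellTiter-Glo luminescence after the beta-lactamase measurement.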

[10] = qHTS assay to identify small molecule agonists of the NFkB signaling pathway (AID 1159509; active = well fitted curve in the direction sought with a large enough effect in the signal ratio in the repeat runs, not every such curve was filed as active; the % refers to the signal ratio; note: series mostly up to about 61 µM)
Procedure, shortened: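 Agonist activity was read as beta-lactamase-driven FRET change (460 and 530 nm emission, 405 nm excitation) following 1.5 hr substrate loading at room temperature. Beforehand, ME-180 NFkB-bla reporter cells were treated with compounds for 5 hr at 37 C.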

[11] = qHTS assay to identify small molecule agonists of the endoplasmic reticulum stress response signaling pathway - cell viability counter screen (AID 1159517; calls by dose curve; note: series mostly up to about 61 µM; nearly all actives have a fitted effect of over 50% in size)
Procedure, shortened: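 ESRE-bla HeLa cells (1,500/well) were plated overnight at 37 C and exposed to compounds for 5 hr. After the 2 hr beta-lactamase substrate read, CellTiter-Glo went into the same wells, and luminescence was read after 30 min at room temperature.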

[12] = qHTS assay to identify small molecule antagonists of the retinoid-related orphan receptor gamma (ROR-gamma) signaling pathway - cell viability counter screen (AID 1159520); note: nearly all actives have a fitted effect of over 50% in size
Procedure, shortened: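 Cytotoxicity was read from cellular ATP (CellTiter-Glo luminescence) after 16 hr at 37 C with 1 uM doxycycline induction. The inducer was added 2 hr after compound transfer to Tet-on ROR gamma CHO cells.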

[13] = target: Nuclear receptor ROR-gamma (Homo sapiens) (UniProt P51449); experiment: qHTS assay to identify small molecule antagonists of the retinoid-related orphan receptor gamma (ROR-gamma) signaling pathway (AID 1159521)
Procedure, shortened: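 CHO cells expressing RORγ under a TET-on promoter, luciferase under RORE control. Dox 1 uM final, 16 h; compounds added 2 h prior. Luminescence decrease measured.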

[14] = qHTS assay to identify small molecule agonists of the AP-1 signaling pathway - cell viability counter screen (AID 1159525; calls by dose curve; note: nearly all actives have a fitted effect of over 55% in size)
Procedure, shortened: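 Intracellular ATP by Cell Titer Glo luminescence (30 min, RT) in the same ME-180 AP-1-bla wells after the 5 h compound exposure at 37 °C. Normalised to tetra n-octyl ammonium bromide and DMSO controls.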

[15] = qHTS assay to identify small molecule agonists of the AP-1 signaling pathway (AID 1159526; calls by dose curve)
[16] = target: Peroxisome proliferator-activated receptor delta (Homo sapiens) (UniProt Q03181); experiment: qHTS assay to identify small molecule agonists of the peroxisome proliferator-activated receptor delta (PPARd) signaling pathway (AID 743212; calls by dose curve;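 note: HEK293H cells with PPARd UAS beta-lactamase reporter GeneBLAzer system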)
Peroxisome proliferator-activated receptor delta (Homo sapiens), sequence (Q03181 whole entry, looked up): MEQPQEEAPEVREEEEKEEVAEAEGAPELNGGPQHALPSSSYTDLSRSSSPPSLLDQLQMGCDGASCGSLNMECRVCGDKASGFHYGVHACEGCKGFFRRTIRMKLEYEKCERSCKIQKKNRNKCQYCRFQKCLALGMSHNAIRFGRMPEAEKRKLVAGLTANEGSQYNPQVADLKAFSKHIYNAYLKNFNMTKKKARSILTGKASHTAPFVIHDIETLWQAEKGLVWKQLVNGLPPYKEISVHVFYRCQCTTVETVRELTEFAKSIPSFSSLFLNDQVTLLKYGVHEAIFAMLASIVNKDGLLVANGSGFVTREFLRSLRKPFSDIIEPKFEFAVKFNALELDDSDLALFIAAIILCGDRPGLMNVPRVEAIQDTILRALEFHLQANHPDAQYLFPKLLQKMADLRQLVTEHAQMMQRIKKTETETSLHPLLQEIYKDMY
Procedure, shortened: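 Beta-lactamase reporter readout: a ratiometric FRET signal from the LiveBLAzer substrate after 2 h at room temperature. Compound exposure at 37 °C in PPARδ-bla HEK293H cells driven by an upstream activator sequence.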

[17] = target: Peroxisome proliferator-activated receptor delta (Homo sapiens) (UniProt Q03181); experiment: qHTS assay to identify small molecule antagonists of the peroxisome proliferator-activated receptor delta (PPARd) signaling pathway (AID 743215; active = well fitted inhibition curve with a large enough effect in the signal ratio in the repeat runs, not every such curve was filed as active; the % refers to the signal ratio;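 note: cells stimulated with agonist L165041 at 300 nM final during compound exposure; series mostly up to about 62 µM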)
Procedure, shortened: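 Screen format: qHTS, antagonist mode. HEK293H PPARd-bla cells received compound and 300 nM L165041 (final), 17 h, 37 C. Beta-lactamase detected via FRET substrate fluorescence, 2 h, room temperature.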

[18] = qHTS assay to identify small molecule antagonists of the vitamin D receptor (VDR) signaling pathway - cell viability counter screen (AID 743225); note: nearly all actives have a fitted effect of over 50% in size
Procedure, shortened: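 Luminescent cell viability (CellTiter-Glo) in VDR-bla HEK 293T cells after 16 h compound exposure at 37C in the presence of 3 nM final 1-alpha,25-dihydroxy vitamin D3.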

[19] = qHTS assay to identify small molecule agonists of the endoplasmic reticulum stress response signaling pathway (AID 1159516; active = well fitted activation curve with a large enough effect in the signal ratio in the repeat runs, not every such curve was filed as active; the % refers to the signal ratio)
Procedure, shortened: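 For this screen, HeLa cells stably carrying beta-lactamase under the ER stress response element received test compounds, positive controls or DMSO for 5 hr at 37 C; B/G FRET substrate was then added and dual-wavelength emission recorded.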

[20] = qHTS assay to identify small molecule agonists of the NFkB signaling pathway - cell viability counter screen (AID 1159515; calls by dose curve; note: series mostly up to about 61 µM; nearly all actives have a fitted effect of over 55% in size)
Procedure, shortened: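 Counter screen run alongside the NFkB-bla agonist assay: ME-180 reporter cells exposed to compounds for 5 hr, then lysed with CellTiter-Glo in the same wells. Luminescence, read after 30 min, reflects viable cells.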

Measured: Potency

CCC(=O)c1ccc(O)cc1
inactive: [1] | [2] | [3] | [4] | [5] | [6] | [7] | [8] | [9] | [10] | [11] | [12] | [13] | [14] | [15]

CCCCCCCCCCCCC1CO1 (stereo not drawn)
inactive: [1] | [16] | [2] | [17] | [3] | [5] | [6] | [9] | [18] | [10] | [19] | [11] | [12] | [13] | [14] | [15]

C=C(C)[C@@H]1CC[C@@H](C)C[C@@H]1O
inactive: [1] | [2] | [4] | [6] | [18] | [20] | [19] | [11] | [12] | [13] | [14] | [15]

C=CCOCC(CO)(COCC=C)COCC=C
inactive: [1] | [16] | [2] | [17] | [6] | [7] | [8] | [18] | [10] | [19] | [11] | [12] | [14] | [15]

CO[Si](CCCCl)(OC)OC
inactive: [1] | [16] | [2] | [17] | [4] | [6] | [7] | [8] | [9] | [18] | [10] | [19] | [11] | [12] | [14] | [15]

CO/N=C(/C(=O)N[C@@H]1C(=O)N2C(C(=O)O)=C(Cn3nnc(C)n3)CS[C@H]12)c1csc(N)n1
inactive: [1] | [2] | [3] | [5] | [6] | [7] | [8] | [9] | [18] | [10] | [11] | [12] | [13] | [14] | [15]

NC(=O)C1(N2CCCCC2)CCN(CCCC(=O)c2ccc(F)cc2)CC1
inactive: [1] | [16] | [2] | [17] | [4] | [6] | [7] | [9] | [18] | [10] | [11] | [12] | [13] | [14] | [15]

CNCc1ccccc1
inactive: [1] | [16] | [2] | [17] | [3] | [4] | [6] | [9] | [10] | [19] | [11] | [12] | [13] | [14] | [15]
